The test system of experiment [1] is Es-2. Description: Primary qHTS to identify gynecologic anti-cancer compounds using libraries of approved drugs and bioactive compounds (AID 1345084). Note: nearly all actives have a fitted effect of over 55% in size. Note: potency is the fitted concentration of half-maximal effect. As to conditions: Gynecologic cancer cell panel viability, ATPlite luminescence, 48 h; series mostly up to 57.5 µM. The essentials:
(§1)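 Five-concentration response, 48 h; readout is ATP-driven luciferase luminescence.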

Experiment [2] concerns HeLa. The description is as above. The settings on record: Gynecologic cancer cell panel viability, ATPlite luminescence, 48 h; series mostly up to 57.5 µM. The essentials:
as §1

Experiment [3] has as its system Hek293T. The experiment is described as above. The settings on record: Gynecologic cancer cell panel viability, ATPlite luminescence, 48 h, control line for the selectivity index; series mostly up to 57.5 µM. The essentials:
as §1

Experiment [4] relates to JEG-3. The experiment is described as above. The settings on record: Gynecologic cancer cell panel viability, ATPlite luminescence, 48 h; series mostly up to 57.5 µM. The method in brief: as §1
Experiment [5] has as its system OV90. The experiment is described as above. As to conditions: Gynecologic cancer cell panel viability, ATPlite luminescence, 48 h; series mostly up to 57.5 µM. The essentials:
as §1

Experiment [6] has as its system PA-1. The experiment is described as above. As to conditions: Gynecologic cancer cell panel viability, ATPlite luminescence, 48 h; series mostly up to 57.5 µM. The essentials: as §1
Experiment [7] relates to Tov112D. Described as above. The settings on record: Gynecologic cancer cell panel viability, ATPlite luminescence, 48 h; series mostly up to 57.5 µM. The method in brief: as §1
In experiment [8] the test system is SKOV3. The experiment is described as above. As to conditions: Gynecologic cancer cell panel viability, ATPlite luminescence, 48 h; series mostly up to 57.5 µM. The method in brief: as §1
For experiment [9], the system named is Tov-21-G. The experiment is described as above. As to conditions: Gynecologic cancer cell panel viability, ATPlite luminescence, 48 h; series mostly up to 57.5 µM. The essentials: as §1
Experiment [10] can be described thus: Drug repurposing screens with cells derived from glioblastoma tumor samples (AID 1345199). Note: nearly all actives have a fitted effect of over 40% in size. As to conditions: GBM patient neurospheres viability, ATP luminescence, 48 h. The essentials: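 Primary testing used CD133+ neurospheres from four GBM patients, seven concentrations, 48 h exposure and ATP-based viability; confirmation added three slower-growing patient lines.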

The mark [11] stands for this setting: at 45.9 µM (top of the series), tumour line B.
Where [12] appears, read: at 45.9 µM (top of the series), tumour line D.
The mark [13] stands for this setting: at 46 µM (top of the series), tumour line A.
The mark [14] stands for this setting: at 46.1 µM (top of the series), tumour line C.
[15] abbreviates: at 20 µM (top of the series), tumour line C.
Where [16] appears, read: at 21.2 µM (top of the series), tumour line B.
[17] abbreviates: at 21.2 µM (top of the series), tumour line D.
[18] abbreviates: at 21.3 µM (top of the series), tumour line A.

Several values for one entry are separate records, joined by “and”; a condition that tells them apart may be missing. Identical values can stand only once. Inconclusive results are not listed. Unmarked numbers belong to inactive results. Activity calls are given as the source filed them. Calls come from the whole dose curve; as a rule, active = well fitted curve in the direction sought with a large enough effect; inconclusive = small, poorly fitted or top-dose-only effect, or another doubt; inactive = no such curve, though single readings can be large; an effect the other way counts as inactive or inconclusive.

For 23 molecules, Potency and activity, negative = cell killing results are on record in PubChem BioAssay (NCATS).
% is set by controls: 0 for no effect and ±100 for the full control effect.

As to `CCS(=O)(=O)N1CC(CC#N)(n2cc(-c3ncnc4[nH]ccc34)cn2)C1`, the Potency result in experiment [1], in [2], in [3], in [4], in [5] and in [6] was “inactive” in each case. Also, the Potency entry in experiment [7] was “inactive”.
On to `CC(=O)c1ccc(S(=O)(=O)NC(=O)NC2CCCCC2)cc1`, for which the Potency result in experiment [1], in experiment [2], in [3], in experiment [4], in experiment [5] and in experiment [6] was “inactive” throughout. In addition, the Potency result in experiment [8], in [9] and in experiment [7] was “inactive” each time. Further, the activity, negative = cell killing in experiment [10] (setting [11]) was -1.16%; in [10] (setting [12]) it was 0.333%; in experiment [10] (setting [13]), -21.5%; in experiment [10] (setting [14]), -21%.
With `O=C(NCc1ccccc1)c1csc(Nc2ccncn2)n1`, the Potency result in experiment [1], in experiment [2], in experiment [3], in experiment [4], in experiment [5] and in [6] was “inactive” in each case. In addition, the Potency entry in experiment [7] was “inactive”.
Turning to `CN(C)C1CCN(C(=O)c2ccc(NC(=O)Nc3nc(N4CCOCC4)nc(N4CCOCC4)n3)cc2)CC1`, the Potency in experiment [1] is 794 nM (active); in experiment [2], 794 nM (active); in [3], 891 nM (active); in experiment [5] it was 141 nM (active); in [8] it was 100 nM (active).
Take `Cc1cccc(C)c1OCC(C)N` (configuration not stated): the Potency result in experiment [1], in [2], in experiment [3], in experiment [4], in experiment [5] and in [6] was “inactive” in each case. The Potency entry in experiment [9] and in [7] was “inactive” throughout. The results for the activity, negative = cell killing in experiment [10] (setting [11]), in experiment [10] (setting [12]) and in [10] (setting [14]) were -9.46%, 4.9% and 3.32%, respectively.
For `COC[C@@H](c1ccc(C(F)(F)F)cc1)N1CCN(C2(C)CCN(C(=O)c3c(C)ncnc3C)CC2)C[C@H]1C`, the Potency entry in experiment [1], in experiment [2], in experiment [3], in experiment [4], in experiment [5] and in experiment [6] was “inactive” each time. Besides, the Potency entry in experiment [9] and in [7] was “inactive” throughout.
`CCN(CC)C(=O)c1ccc(O)c(OC)c1`: the Potency entry in experiment [1], in [2], in [3], in experiment [4], in experiment [5] and in [6] was “inactive” throughout. Besides, the Potency result in [8], in experiment [9] and in experiment [7] was “inactive” each time. Moreover, the activity, negative = cell killing in experiment [10] (setting [15]) is -17.1%; in experiment [10] (setting [16]), -3.79%; in experiment [10] (setting [17]), 8.85%; in experiment [10] (setting [18]), -7.96%; in [10] (setting [11]), -9.11%; in experiment [10] (setting [12]), 5.23%. Also, the activity, negative = cell killing is -18.7% in experiment [10] (setting [13]) and -18.9% in experiment [10] (setting [14]).
`COc1ccc(C2Sc3ccccc3N(CCN(C)C)C(=O)C2OC(C)=O)cc1` (configuration not stated): the Potency entry in experiment [1], in [2], in [3], in experiment [4], in experiment [5] and in [6] was “inactive” throughout. Further, the Potency entry in experiment [9] and in [7] was “inactive” each time.
Take `O=C(O)Cc1cccc2ccccc12`: the Potency result in experiment [1], in experiment [2], in experiment [3], in experiment [4], in experiment [5] and in experiment [6] was “inactive” throughout. Besides, the Potency result in experiment [8], in experiment [9] and in experiment [7] was “inactive” throughout. Also, the activity, negative = cell killing in experiment [10] (setting [11]) is -11.6%; in [10] (setting [12]), 18.7%; in experiment [10] (setting [13]), -19.6%; in [10] (setting [14]), -6.29%; in experiment [10] (at 91.6 µM (top of the series), tumour line A), -29.8%; in experiment [10] (at 91.6 µM (top of the series), tumour line B), 9.54%. Moreover, the activity, negative = cell killing was -15.1% in experiment [10] (at 91.6 µM (top of the series), tumour line D) and 10.5% in experiment [10] (at 99.2 µM (top of the series), tumour line C).
In the case of `NC(=O)c1cnc(-c2ccc(C3(N)CCC3)cc2)c(-c2ccccc2)c1`, the Potency result in experiment [1], in experiment [2], in [3], in [4] and in [7] was “inactive” throughout. In addition, in experiment [8], the Potency was 28200 nM (active).
Consider `O=C1NC(=O)C(c2ccccc2)(c2ccccc2)N1`, for which the Potency entry in experiment [1], in [2], in [3], in experiment [4], in experiment [5] and in [6] was “inactive” each time. Also, the Potency result in experiment [8], in experiment [9] and in experiment [7] was “inactive” throughout. Moreover, the activity, negative = cell killing in experiment [10] (setting [11]) is -5.12%; in experiment [10] (setting [12]), -12.9%; in experiment [10] (setting [13]), -29.6%; in experiment [10] (setting [14]) it was 10.5%.
In the case of `NC(N)=Nc1nc(CSCC/C(N)=N/S(N)(=O)=O)cs1`, the Potency result in experiment [1], in [2], in experiment [3], in experiment [4], in [5] and in [6] was “inactive” throughout. The Potency entry in experiment [8], in experiment [9] and in [7] was “inactive” in each case. The activity, negative = cell killing is -1.53% in experiment [10] (setting [11]), -7.06% in experiment [10] (setting [12]), -13.8% in experiment [10] (setting [13]) and -8.17% in experiment [10] (setting [14]).
For the molecule `COc1cc2nc(-c3ccc(N4CCN(C)CC4)cc3)nc(NCCN3CCOCC3)c2cc1OC`, the Potency result in [1], in [2], in [3], in experiment [4] and in [7] was “inactive” in each case. In addition, in [6], the Potency was 15.8 µM (active).
Regarding `CN1CCN(CCOc2cc(OC3CCOCC3)c3c(Nc4c(Cl)ccc5c4OCO5)ncnc3c2)CC1`, the Potency result in experiment [1], in experiment [2], in experiment [3], in experiment [4] and in experiment [7] was “inactive” in each case. In addition, the Potency in [8] is 3550 nM (active); in [9], 2.24 µM (active).
`CC[C@]1(O)C[C@@H]2CN(CCc3c([nH]c4ccccc34)[C@@](C(=O)OC)(c3cc4c(cc3OC)N(C)[C@H]3[C@@](O)(C(=O)OC)[C@H](OC(C)=O)[C@]5(CC)C=CCN6CC[C@]43[C@@H]65)C2)C1`: the Potency in experiment [1] is 1.12 µM (active) and 708 nM (active) and 794 nM (active); in experiment [2], 316 nM (active) and 1.12 µM (active) and 631 nM (active); in experiment [4], 631 nM (active); in experiment [5], 11.2 µM (active) and 4.47 µM (active) and 7.94 µM (active); in experiment [6], 316 nM (active) and 355 nM (active); in experiment [9], 316 nM (active) and 447 nM (active) and 631 nM (active). In addition, the Potency in experiment [7] is 158 nM (active) and 316 nM (active).
As for `CC(C)(C)Cn1c(N)nc2ccc(-c3[nH]c(C(C)(C)C)nc3-c3ccc(F)cc3)nc21`, the Potency result in experiment [1], in [2], in experiment [4], in experiment [6], in experiment [9] and in [7] was “inactive” in each case.
Take `COc1ccc2c(Oc3ccc(NC(=O)c4c(C)n(CC(C)(C)O)n(-c5ccccc5)c4=O)cc3F)ccnc2c1`: the Potency result in experiment [1], in [2], in experiment [3], in experiment [4], in experiment [5] and in [6] was “inactive” throughout. In addition, the Potency entry in experiment [9] and in [7] was “inactive” each time.
With `CC/C(=C(\c1ccccc1)c1ccc(OCCN(C)C)cc1)c1ccccc1`, the Potency entry in [1], in experiment [2], in experiment [3], in experiment [4], in [9] and in experiment [7] was “inactive” throughout.
Take `CN(C[C@@H]1COCCO1)S(=O)(=O)Nc1ccc2ccc3ncc(-c4cnn(C)c4)cc3c(=O)c2c1`: the Potency entry in experiment [1], in experiment [3], in experiment [4] and in experiment [5] was “inactive” each time. Moreover, the figures for the Potency in experiment [2] and in experiment [9] were 12600 nM (active) and 20 µM (active), respectively.
On to `CC1(C)CCC(CN2CCN(c3ccc(C(=O)NS(=O)(=O)c4ccc(NCC5CCOCC5)c([N+](=O)[O-])c4)c(Oc4cnc5[nH]ccc5c4)c3)CC2)=C(c2ccc(Cl)cc2)C1`, for which the Potency entry in experiment [1], in [2], in experiment [3], in experiment [5], in [6] and in experiment [8] was “inactive” throughout. The Potency entry in experiment [9] and in experiment [7] was “inactive” each time.
As to `CCn1cc(C(=O)O)c(=O)c2ccc(C)nc21`, the Potency entry in experiment [1], in experiment [2], in experiment [3], in [4], in [5] and in experiment [8] was “inactive” each time. Besides, the Potency result in [9] and in experiment [7] was “inactive” in each case. In addition, the activity, negative = cell killing was -0.634% in [10] (setting [11]), -3.73% in experiment [10] (setting [12]) and -15.1% in [10] (setting [14]).
Take `OC[C@@H](O)[C@H](O)[C@H](O)[C@@H](O)CO`: the Potency entry in experiment [1], in experiment [2], in experiment [3], in experiment [4], in experiment [5] and in [6] was “inactive” each time. The Potency result in experiment [8], in [9] and in [7] was “inactive” throughout. Also, the activity, negative = cell killing in experiment [10] (setting [11]) was 0.357% and -12%; in [10] (setting [12]), -2.85% and -9.13%; in [10] (setting [13]) it was -13.7% and -24.1%; in experiment [10] (setting [14]) it was -4.39% and -14.9%.
Turning to `CC(C(=O)O)c1ccc(-c2ccccc2)c(F)c1` (configuration not stated), the activity, negative = cell killing in [10] (setting [15]) was -24.7%; in experiment [10] (setting [16]), -12.6%; in [10] (setting [17]), -11%; in experiment [10] (setting [18]) it was -20.3%.
